Reference: PubChem BioAssay (NCATS)
“And” between values parts separate entries of the source, which are not always exact repeats. Equal values may be shown once. Records with an inconclusive call do not appear. A call without a number means that no potency is given here. Unmarked numbers belong to inactive results. The source made the active and inactive calls. The call rests on the fitted dose curve; in most records, active means well fitted inhibition curve with a large enough effect; inconclusive means small, poorly fitted or top-dose-only effect; inactive means flat fitted curve, though single readings scatter.

Columns and labels:
[1] = biological target: Calcium and integrin-binding protein 1 (Homo sapiens) (UniProt Q99828); assay: Primary qHTS for Identification of Calcium Integrin Binding Protein 1 (CIB1) Competitor (AID 1508620);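 further: GST tagged CIB1 binding a fluorescein labelled alphaIIb integrin peptide tracer; top concentration of the series differs between compounds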
Procedure, shortened: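 CIB1-GST (1 uM final) and compound incubated 15 min at room temperature before adding FITC-alphaIIb peptide tracer (100 nM final). Competition for binding read by fluorescence polarization (ex 480, em 540) after another 15 min at room temperature.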

[2] = Primary qHTS for inhibitors of nuclear receptor binding SET domain protein 2 (NSD2) in an isogenic RCH-ACV NSD2 p.E1099K mutant (9B) (AID 1645876); further: nearly all actives have a fitted effect of over 70% in size; further: potency means the concentration at half of the fitted maximal effect

Sequence of Calcium and integrin-binding protein 1 (Homo sapiens) (Q99828 whole entry, looked up): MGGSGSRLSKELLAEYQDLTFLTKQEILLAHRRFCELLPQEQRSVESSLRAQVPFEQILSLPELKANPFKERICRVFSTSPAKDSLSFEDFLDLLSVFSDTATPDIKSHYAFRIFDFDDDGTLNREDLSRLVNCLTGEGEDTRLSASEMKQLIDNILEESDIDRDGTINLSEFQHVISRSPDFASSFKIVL

Row | Structure (SMILES) | Potency [1] | Potency [2] | activity change, negative = inhibition [1] | activity change, negative = viability loss [2]
1 | CN[C@H](CC(C)C)C(=O)N[C@H]1C(=O)N[C@@H](CC(N)=O)C(=O)N[C@H]2C(=O)N[C@H]3C(=O)N[C@H](C(=O)N[C@H](C(=O)O)c4cc(O)cc(O)c4-c4cc3ccc4O)[C@H](O[C@H]3C[C@](C)(N)[C@@H](O)[C@H](C)O3)c3ccc(c(Cl)c3)Oc3cc2cc(c3O[C@@H]2O[C@H](CO)[C@@H](O)[C@H](O)[C@H]2O[C@H]2C[C@](C)(NCc3ccc(-c4ccc(Cl)cc4)cc3)[C@@H](O)[C@H](C)O2)Oc2ccc(cc2Cl)[C@H]1O | inactive | inactive |  | 
2 | COC(=O)C1=COC(OC2OC(CO)C(O)C(O)C2O)C2C1C=CC2(O)CO (centres undefined) | inactive | inactive |  | 
3 | COc1cc(OC)c(/C=C/S(=O)(=O)Cc2ccc(OC)c(NCC(=O)O)c2)c(OC)c1 | inactive | 57.8 nM (active) and 59 nM (active) |  | 
4 | CC(C)C(C(=O)N(C)C(C)C(N)=O)N(C)C(=O)C1CCCN1C(=O)/C=C/C=C/C(O)C(C)O (centres undefined) | inactive | inactive |  | 
5 | CC1=CCC(C(C)(C)O[C@@H]2O[C@H](CO[C@@H]3O[C@@H](C)[C@H](O)[C@@H](O)[C@H]3O)[C@@H](O)[C@H](O)[C@H]2O)CC1 (some centres undefined) | inactive | inactive |  | 
6 | CCC(C)C(=O)OC1CC(O)C23C4OCC5(C(O)CC2C1(C)C(O)O4)C3C(=O)CC1(C)C(c2ccoc2)CC2OC215 (centres undefined) | inactive | 399 nM (active) |  | 
7 | COC(=O)C1=COC(O[C@@H]2O[C@H](CO)[C@@H](O)[C@H](O)[C@H]2O)[C@H]2[C@@H]1[C@H](OC(=O)CCc1ccc(O)cc1)C[C@]2(C)O (some centres undefined) | inactive | inactive |  | 
8 | CC(CO)C1CCC2(C)CC3C(CO)CC(O)C3C(C)(O)C/C=C/12 (centres undefined) | inactive | inactive |  | 
9 | CC12CCC3c4ccc(OC5OC(C(=O)O)C(O)C(O)C5O)cc4CCC3C1CCC2O (centres undefined) | inactive | inactive |  | 
10 | C=C(CO[C@@H]1O[C@H](CO[C@@H]2OC[C@](O)(CO)[C@H]2O)[C@@H](O)[C@H](O)[C@H]1O)C1Cc2cc(C(C)=O)ccc2O1 (some centres undefined) | inactive | inactive |  | 
11 | O=C(OC1C=C(CO)C2C(OC3OC(CO)C(O)C(O)C3O)OC=CC12)c1ccc(O)cc1 (centres undefined) | inactive | inactive |  | 
12 | C/C1=C\CC[C@H](C)CCO[C@@H]2O[C@H](CO[C@@H]3OC[C@](O)(COC1=O)[C@H]3O)[C@@H](O)[C@H](O)[C@H]2O | inactive | inactive |  | 
13 | C/C=C1\[C@H](O[C@@H]2O[C@H](CO)[C@@H](O)[C@H](O)[C@H]2O)OC=C2C(=O)OCCc3ccc(O)c(c3)Oc3ccc(cc3)CCOC(=O)C[C@H]21 | inactive | inactive |  | 
14 | C=CC(C)(C)C12C=C(OC)C(=O)N3C(C(C)C)C(=O)NC31N(OC)c1ccccc12 (centres undefined) | inactive | inactive |  | 
15 | CC(=O)O[C@@H]1c2c(C)coc2C(=O)[C@@]23O[C@@H]2CC[C@H](C)[C@@]13C | inactive | inactive |  | 
16 | O=C(O)c1cc(I)ccc1NC(=O)[C@H](Cc1ccccc1)NCc1ccccc1 | inactive | inactive |  | 
17 | C/C=C/C=C/C(O)=C1\C(O)=C(C)C(=O)[C@@]2(C)OC(=O)[C@@](C)(NC(=O)/C=C/C(=O)O)[C@@H]12 | inactive | inactive |  | 
18 | C=C1C(=O)O[C@H]2[C@H]1CC/C(C)=C/CC[C@@]1(C)O[C@@H]21 | inactive | 25800 nM (active) |  | 
19 | CC(O)/C=C/C1(O)C2(C)COC1(C)CC(O)C2 (centres undefined) | inactive | inactive |  | 

Row | Structure (SMILES) | Potency [1] | Potency [2] | activity change, negative = inhibition [1] | activity change, negative = viability loss [2]
20 | O=C1CCC=CC1(O)C(=O)OCc1ccccc1O[C@@H]1O[C@H](CO)[C@@H](O)[C@H](O)[C@H]1O (some centres undefined) | inactive | 12600 nM (active) |  | 
21 | CC/C=C\CC1C(=O)C=CC1(CCCCCCCC(=O)O)OC(C)=O (centres undefined) | inactive | inactive |  | 
22 | CC1(C)CCCC2(C)C1C(O)C=C(CO)C2(O)CO (centres undefined) | inactive | inactive |  | 
23 | C[C@@H]1CC[C@@]2(OC1)O[C@H]1C[C@H]3[C@@H]4CC=C5C[C@@H](O)CC[C@]5(C)[C@H]4CC[C@]3(C)[C@H]1[C@@H]2C | inactive | inactive |  | 
24 | C[C@H]1O[C@@H](O[C@H]2CC[C@@]3(C)C(CC[C@]4(C)C3CC=C3C5CC(C)(C)CC[C@]5(C(=O)O)CC[C@]34C(=O)O)C2(C)C)[C@H](O)[C@@H](O)[C@@H]1O (some centres undefined) | inactive | inactive |  | 
25 | COC(=O)/C=C/C12COC(C)(C)C1C(O)C(OC(C)=O)C1(C)C2CCC2(C)C(c3ccoc3)OC(=O)C3OC321 (centres undefined) | inactive | inactive |  | 
26 | O=C1Nc2ccccc2C(O)(c2ccccc2)C1O (centres undefined) | inactive | inactive |  | 
27 | C[C@@H]1C[C@@H]2O[C@H]2/C=C\C=C\C(=O)Cc2c(Cl)c(O)cc(O)c2C(=O)O1 | inactive | 1010 nM (active) |  | 
28 | C#CC[C@H](c1nc2cc(Cl)ccc2c(=O)n1Nc1ccccc1)N(CCCN)C(=O)c1cccc(Cl)c1F | inactive | 372 nM (active) |  | 
29 | CC(=O)/C=C/[C@H]1[C@](C)(O)[C@@H](O)[C@H](OC(C)=O)C2C(C)(C)CCC[C@@]21C (some centres undefined) | inactive | inactive |  | 
30 | CC(C)[C@H]1CC[C@@]2(O)COC(=O)[C@H]2[C@@H]1/C=C(\CO)C(=O)O | inactive | inactive |  | 
31 | CC1C=CC2CCCCC2C1CCC1CC(O)CC(=O)O1 (centres undefined) | inactive | inactive |  | 
32 | COc1ccc(C(O)C(C)OC2OC(CO)C(O)C(O)C2O)cc1 (centres undefined) | inactive | inactive |  | 
33 | C/C=C1\[C@H](O[C@@H]2O[C@H](CO)[C@@H](O)[C@H](O)[C@H]2O)OC=C(C(=O)OC)[C@H]1CC(=O)O | inactive | inactive |  | 
34 | CC(C)CC(=O)OC1OC=C(CO[C@@H]2O[C@H](CO)[C@@H](O)[C@H](O)[C@H]2O)C2CC(O)C(O)(CO)C12 (some centres undefined) | inactive | inactive |  | 
35 | OC[C@H]1O[C@@H](O[C@H]2[C@H](OCCc3ccccc3)O[C@H](CO)[C@@H](O)[C@@H]2O)[C@H](O)[C@@H](O)[C@@H]1O | inactive | inactive |  | 
36 | O=C(/C=C/c1ccc(O)cc1)OC1[C@H](O)CC(O)(C(=O)O)C[C@H]1O (some centres undefined) | inactive | inactive |  | 
37 | C[C@H]1[C@H](O)O[C@@H]2O[C@@]3(C)CC[C@H]4[C@H](C)CC[C@@H]1[C@@]24OO3 | inactive | 1180 nM (active) |  | 
38 | CC(C(O)/C=C/C(C)(C)O)C1CCC2(C)C3C(=O)C=C4C(CCC(O)C4(C)C)C3(C)CCC12C (centres undefined) | inactive | inactive |  | 

Row | Structure (SMILES) | Potency [1] | Potency [2] | activity change, negative = inhibition [1] | activity change, negative = viability loss [2]
39 | COc1cc(C(=O)O)ccc1OC1OC(CO)C(O)C(O)C1O (centres undefined) | inactive | inactive |  | 
40 | C[C@@H]1O[C@@H](O[C@@H]2[C@@H](O)[C@H](O[C@H]3[C@H](O[C@H]4CC[C@@]5(C)C(CC[C@]6(C)C5CC=C5[C@@H]7CC(C)(C)CC[C@]7(C(=O)O[C@@H]7O[C@H](CO)[C@@H](O)[C@H](O)[C@H]7O[C@@H]7O[C@@H](C)[C@H](O[C@@H]8O[C@@H](C)[C@H](O)[C@@H](O)[C@H]8O)[C@@H](O)[C@H]7O)CC[C@]56C)[C@@]4(C)CO)O[C@H](C(=O)O)[C@@H](O)[C@@H]3O)O[C@H](CO)[C@H]2O)[C@H](O)[C@H](O)[C@H]1O (some centres undefined) |  |  | 4.5% [at 12.4 µM] | -0.268% [at 9.23 µM]
41 | CC(C)CC1NC(=O)C2CC3(O)c4ccccc4NC3N2C1=O (centres undefined) | inactive | inactive |  | 
42 | O=C(O)CC(=O)OC[C@H]1O[C@@H](Oc2ccc3c(c2)OC[C@H]2c4cc5c(cc4O[C@@H]32)OCO5)[C@H](O)[C@@H](O)[C@@H]1O | inactive | inactive |  | 
43 | CC(O)/C=C/C1C(C)C(O[C@@H]2O[C@H](CO)[C@@H](O)[C@H](O)[C@H]2O)C(O)CC1(C)C (some centres undefined) | inactive | inactive |  | 
44 | C[C@@H]1C(=O)O[C@H]2C[C@]34[C@H]5C[C@@H](C(C)(C)C)[C@]36[C@@H](OC(=O)[C@H]6O)O[C@]4(C(=O)O5)[C@]21O | inactive | inactive |  | 
45 | C=C[C@]1(C)C[C@H](O)[C@@H]2[C@H](OC(=O)[C@@H]2C)C1/C(C)=C/O[C@@H]1O[C@H](CO)[C@@H](O)[C@H](O)[C@H]1O (some centres undefined) | inactive | inactive |  | 
46 | COc1ccc(C[C@H](N)C(=O)N[C@@H]2[C@H](O)[C@H](n3cnc4c(N(C)C)ncnc43)O[C@@H]2CO)cc1 | inactive | 325 nM (active) |  | 
47 | COc1cc(/C=C/C=O)cc(OC)c1O[C@@H]1O[C@H](CO)[C@@H](O)[C@H](O)[C@H]1O | inactive | inactive |  | 
48 | O=C(CSc1nc2c(c(=O)n1-c1ccccc1)SCC2)Nc1ccc(-c2ccccc2)cn1 | inactive | 36.5 nM (active) |  | 
49 | CC(=O)OCC1(O)CCC2C(COC3OC(CO)C(O)C(O)C3OC(=O)/C=C/c3ccc(O)cc3)=COC(OC(=O)CC(C)C)C21 (centres undefined) | inactive | inactive |  | 
50 | COc1c2c(cc3c1-c1c(cc4c(c1OC)OCO4)CC(C)C(C)C3)OCO2 (centres undefined) | inactive | inactive |  | 
51 | CC(=O)O[C@H]1CC[C@@]2(C)C(CC[C@@H](C)[C@]23Cc2c(O)cc4c(c2O3)CN([C@@H](CCC(=O)O)C(=O)O)C4=O)C1(C)C (some centres undefined) | inactive | inactive |  | 
52 | CC(C)CN(C[C@@H](O)[C@H](Cc1ccccc1)NC(=O)O[C@@H]1CO[C@H]2OCC[C@H]21)S(=O)(=O)c1ccc(N)cc1 | inactive | inactive |  | 
53 | CC/C=C\[C@H](O)[C@H](O)C1=C(C)C(=O)[C@]2(O1)C(=O)N[C@@](OC)(C(=O)c1ccccc1)[C@@H]2O | inactive | inactive |  | 
54 | CC(C)C[C@H](CC(=O)NO)C(=O)N[C@H](C(=O)N[C@@H](C)C(=O)NCCN)C(C)(C)C | inactive |  |  | -8.25% [at 9.23 µM]
55 | C=C(C(=O)O)C1CC2=C(C)CCCC2(C)C[C@@H]1O (some centres undefined) | inactive | inactive |  | 
56 | CC(=O)O[C@@](C)(C(=O)/C=C/C(C)(C)O)[C@H]1[C@H](O)C[C@@]2(C)[C@@H]3CC=C4[C@@H](C=C(O)C(=O)C4(C)C)[C@]3(C)C(=O)C[C@]12C | inactive | 502 nM (active) |  | 
57 | CC1(C)CC[C@]2(C(=O)O)[C@H](O)C[C@]3(C)C(=CCC4[C@@]5(C)CC[C@H](O[C@@H]6O[C@H](CO[C@@H]7OC[C@H](O)[C@H](O)[C@H]7O[C@@H]7OC[C@@H](O)[C@H](O)[C@H]7O)[C@@H](O)[C@H](O)[C@H]6O[C@@H]6O[C@H](CO)[C@@H](O)[C@H](O)[C@H]6O)C(C)(C)C5CC[C@]43C)[C@@H]2C1 (some centres undefined) | inactive |  |  | -4.67% [at 9.23 µM]
